Beta apoptosis: beta cell apoptosis inhibition; INS-1E cytokine-induced death, ATP luminescence, 48 h; percent of positive-control rescue, neutral wells zero; protection from apoptosis, % (test concentration not listed); hit rate 0.8% among 300,000;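 active = Every replicate reaches about 75%, or at least half do and their mean reaches it too, limit read from the data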;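 also: 0% = cytokine-treated negative control wells and 100% = positive control rescue; higher means more ATP so stronger rescue from cytokine killing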
CSC inhib: blocks cancer stem cells; cancer stem cell-like cells viability, luminescence; inhibition, % at 7.5 µM; hit rate 1.1% among 300,000; AID 2717; in the data active = inhibition above about 75%; tested in HMLE shEcad cells
NR3A LBD binder: NR3A (human) ligand-binding domain modulation; AID 1259313; hit rate 2.5% among 340,000; Tm shift relative to glycine control, % at 25 µM; NR3A LBD differential scanning fluorimetry, Tm shift; 0% = protein alone, 100% = glycine-bound protein;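 active = melting temperature shift of at least 10% of the positive control shift, at one fixed dose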
Mdm2-MdmX inh: inhibitors of human Mdm2/MdmX interaction. SaOS-2 split-luciferase Mdm2/MdmX complementation, luminescence. inhibition, % at 8 µM. hit rate 3% among 330,000. O15151+Q00987;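 active = inhibition of at least 50% at 8 µM in the primary screen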
Target sequence (O15151 whole entry, looked up): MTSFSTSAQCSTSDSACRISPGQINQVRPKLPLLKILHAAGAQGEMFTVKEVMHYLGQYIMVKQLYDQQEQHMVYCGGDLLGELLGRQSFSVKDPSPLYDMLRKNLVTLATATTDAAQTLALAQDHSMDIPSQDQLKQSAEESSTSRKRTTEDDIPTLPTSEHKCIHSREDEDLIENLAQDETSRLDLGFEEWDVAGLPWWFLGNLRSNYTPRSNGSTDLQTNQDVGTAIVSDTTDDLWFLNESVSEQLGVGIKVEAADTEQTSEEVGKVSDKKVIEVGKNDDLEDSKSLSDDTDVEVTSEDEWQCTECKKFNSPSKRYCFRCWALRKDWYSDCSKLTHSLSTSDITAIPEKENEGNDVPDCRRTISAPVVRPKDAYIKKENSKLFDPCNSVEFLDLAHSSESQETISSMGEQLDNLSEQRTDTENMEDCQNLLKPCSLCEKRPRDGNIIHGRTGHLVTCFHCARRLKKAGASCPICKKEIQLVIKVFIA
Target sequence (Q00987 whole entry, looked up): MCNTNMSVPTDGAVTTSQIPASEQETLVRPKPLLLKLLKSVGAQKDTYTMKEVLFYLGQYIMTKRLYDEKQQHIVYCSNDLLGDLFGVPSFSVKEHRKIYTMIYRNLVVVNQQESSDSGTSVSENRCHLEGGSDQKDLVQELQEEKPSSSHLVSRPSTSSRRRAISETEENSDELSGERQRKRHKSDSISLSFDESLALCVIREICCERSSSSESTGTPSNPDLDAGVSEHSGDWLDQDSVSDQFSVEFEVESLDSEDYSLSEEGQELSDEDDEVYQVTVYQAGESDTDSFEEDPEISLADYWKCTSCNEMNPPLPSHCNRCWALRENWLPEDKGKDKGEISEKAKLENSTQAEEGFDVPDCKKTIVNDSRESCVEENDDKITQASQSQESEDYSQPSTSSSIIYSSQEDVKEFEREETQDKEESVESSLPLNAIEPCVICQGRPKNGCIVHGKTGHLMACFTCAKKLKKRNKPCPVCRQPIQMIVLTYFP
MPTP block: permeability transition pore inhibition; isolated mouse mitochondria, Ca2+ swelling absorbance, 30 min; inhibition, % at 10 µM; hit rate 1.4% among 360,000; AID 602449;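 active = inhibition of 50% or more, scaled per plate between neutral and stimulator controls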;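 also: 0% = DMSO wells given calcium and 100% = 1 mM EGTA wells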
SKKanGAS inh: SKKanGAS growth inhibition; inhibition, % at 7.5 µM; hit rate 1.3% among 300,000; S. pyogenes SKKanGAS, kanamycin growth, BacTiter-Glo, 6 h;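 active = mean replicate score, as percent of positive control median, at least 50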;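 also: strain carries kanamycin resistance gene driven by streptokinase promoter and grows in 40 µg/ml kanamycin; loss of luminescence reflects streptokinase promoter inhibition or plain growth inhibition; 0% = median of DMSO wells and 100% = positive control at its reference dose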
Mdm2 MdmX conf: confirmation of human Mdm2/MdmX interaction inhibitors | shares compounds with Mdm2-MdmX inh | Mdm2-MdmX binding, luminescent assay | inhibition, % at 8 µM | hit rate 55% among 10,000 | AID 489028; in the data active = inhibition above about 40%
FLuc counter: counter-screen for Mdm2/MdmX inhibitors: full-length luciferase | SaOS-2 full-length luciferase counterscreen, luminescence | hit rate 77% among 6,200 | shares compounds with Mdm2-MdmX inh | inhibition, % at 8 µM | AID 504607;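 active = mean inhibition at 8 µM reaching about 37%, which flags the compound as non-specific, limit read from the data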;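 also: p53-null SaOS-2 cells with luciferase driven by a doxycycline-inducible promoter; compound on cells about two nights before reading with doxycycline added after day one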
* = called active by the depositor; · = no result shown. Only some compounds are listed: those with a hit (about 6.9% of all), similar ones and a draw of the others.

SMILES | Beta apoptosis | CSC inhib | NR3A LBD binder | Mdm2-MdmX inh | MPTP block | SKKanGAS inh | Mdm2 MdmX conf | others
O=C1NN=C2CCCCCC12 (centres undefined) | · | · | · | · | 0 | · | ·
COc1ccc(Cl)c2sc(NC(=O)C3=COCCO3)nc12 | 1 | 6 | -3 | 54* | -1 | 16 | 24
COc1cccc(NC(=O)c2ccccc2C(F)(F)F)c1 | -5 | -4 | -1 | 1 | -3 | -1 | ·
Cc1nc(N)c(C#N)c(-c2cccnc2)c1C | -17 | -16 | -1 | 51* | -1 | 2 | 28
C[C@@H]1CCC[C@]2(O[C@@H](CCO)C[C@@H](O)[C@@H]2O)O1 | -3 | · | -3 | 9 | 0 | -2 | ·
Cn1nnnc1Sc1ncnc2scc(-c3ccc(-c4ccccc4)cc3)c12 | -4 | · | -2 | 100* | 1 | · | 23
Cc1ccc(C2(C)NC(=O)N(CC(=O)N3CCN(S(=O)(=O)c4cccc(F)c4)CC3)C2=O)cc1 (centres undefined) | -4 | 4 | 2 | -32 | 0 | 0 | ·
Cc1c(Cc2ccc3c(c2)OCO3)sc(NC(=O)C(C)(C)C)c1C#N | -2 | 48 | 0 | 58* | 1 | 3 | 36
Nc1ncc(-c2nnnn2-c2ccc(Cl)cc2)c(-c2ccc(Cl)cc2)n1 | 11 | 58 | 1 | 57* | 0 | -2 | 68* | FLuc counter=46*
Oc1ccc(C[C@H]2CN([C@@H](Cc3ccccc3)CN3CCCC3CN3C(=S)NC[C@@H]3Cc3ccccc3)C(=S)N2CC2CCCCC2)cc1 (some centres undefined) | · | · | · | · | 2 | · | ·
COc1ccc(NC(=O)CSc2nc(C3CC3)nc3ccccc23)cc1 | -1 | · | -2 | 60* | 0 | 3 | 39
COc1ccc(C(=O)N2CCC3(CC2)NCCc2[nH]cnc23)cc1OC | -1 | -10 | 3 | 4 | 0 | 1 | ·
CC(=O)Nc1ccc2c(c1)ncn2-c1ccc(C)cc1 | 2 | -10 | -2 | -55 | -2 | · | ·
Cc1ccc(/C=C2\SC(=S)N(CCC(=O)N3CCCCC3)C2=O)cc1 | -20 | · | -4 | 72* | 1 | 0 | 66* | FLuc counter=122*
CC1(C)C[C@@H](O)[C@]2(C)CC[C@]3(C)C(=CCC4[C@@]5(C)CC[C@H](O)[C@](C)(CO)C5CC[C@]43C)[C@@H]2C1 (some centres undefined) | · | · | 0 | 77* | 0 | · | -44
CCOC(=O)c1ccccc1NC(=O)CSc1ccc(-c2ccccn2)nn1 | -4 | -3 | 0 | 75* | 0 | 4 | 77* | FLuc counter=36*
Cc1cc(C)c(OCC(=O)Nc2nc(-c3ccccn3)cs2)c(C)c1 | 1 | -6 | -9 | 53* | -1 | 97* | 33 | FLuc counter=46*
CCOC1=C/C(=C/c2c(N)n3nc(S(=O)(=O)CC)sc3nc2=O)C=CC1=O | 1 | 2 | -3 | 6 | -2 | 22 | ·
O=C(Nc1ccc(Oc2ccc(NC(=O)Nc3ccccc3Cl)cc2)cc1)Nc1ccccc1Cl | 54 | 40 | 22* | 54* | 2 | 3 | 41* | FLuc counter=47*
COc1ccc(/C(C)=N/NC(=O)c2nnn(-c3nonc3N)c2-c2ccccc2)cc1 | -4 | · | -17 | 61* | 1 | 2 | 9
COc1ccccc1N(CC(=O)N1CCN(c2ccccc2)CC1)S(=O)(=O)c1ccc(C)cc1 | · | -3 | 2 | -7 | -1 | 3 | ·
CCOc1ccc2c(c1)C(=NNC(=O)c1ccncc1)c1cc(OCC)ccc1-2 | 65 | 52 | -7 | 66* | 6 | 65* | 52* | FLuc counter=55*
COCCN(CCOC)S(=O)(=O)c1ccc(C(=O)Nc2sc3c(c2C(N)=O)CCCCC3)cc1 | -8 | · | 2 | 82* | -1 | 2 | 57* | FLuc counter=116*
O=C(c1ccccc1)C(CCC(CN1CCOCC1)C(=O)c1ccccc1)CN1CCOCC1 (centres undefined) | 95* | 31 | 1 | 95* | 1 | -8 | 65* | FLuc counter=51*
COc1cc(/C=N/NC(=O)c2c(-c3c(Cl)cccc3Cl)noc2C)ccc1OCC(N)=O | · | · | -2 | 14 | -1 | -6 | ·
SMILES | Beta apoptosis | CSC inhib | NR3A LBD binder | Mdm2-MdmX inh | MPTP block | SKKanGAS inh | Mdm2 MdmX conf | others
CCN(C(=O)CN1C(=O)NC2(CCCc3ccccc32)C1=O)c1ccc(F)cc1 (centres undefined) | 1 | -14 | 1 | -20 | -2 | · | ·
COc1ccccc1NC(=O)C(C)OC(=O)/C=C/c1ccc2ccccc2n1 (centres undefined) | -6 | -2 | 0 | 12 | -2 | -7 | ·
CCn1c2ccccc2c2cc(NC(=O)c3coc(=O)c(Br)c3)ccc21 | 36 | 66 | · | 74* | 8 | 8 | 32 | FLuc counter=38*
Cc1ccc(OC(=O)c2oc3ccc(F)cc3c2C)c(C)c1 | 55 | -2 | 0 | 52* | -1 | 40 | -25
COc1cc(N(C(=O)Cc2cccs2)C(C(=O)NC2CCCCC2)c2ccc(C)cc2)ccc1-n1cnnn1 (centres undefined) | 16 | 0 | 6 | 84* | 0 | 28 | 19
CC1(C)CC(Cc2ccccc2C(F)(F)F)N(C(=O)OC(C)(C)C)C1 (centres undefined) | · | · | · | · | -1 | · | ·
Oc1[nH]c2ccccc2c1N=Nc1ncnc2c1oc1ccccc12 | 2 | -4 | · | 100* | · | 2 | 2
O=C1c2ccccc2C(=O)c2c1oc(C(F)(F)F)c2C(=O)c1ccccc1 | 123* | 117* | -15 | 84* | 1 | 106* | 82* | FLuc counter=50*
CN(C)C1=NC[C@H](Cc2ccccc2)N1CC1CCCCCC1 | -3 | -9 | -2 | 8 | 1 | · | ·
CC(C)(O)C#Cc1ccc(C(=O)N2CCC(C(N)=O)(N3CCCCC3)CC2)o1 | · | · | -2 | -1 | 0 | -6 | ·
Cc1nn(C)c(C(=O)Nc2c(C)nn(Cc3c(F)c(F)c(F)c(F)c3F)c2C)c1Br | 8 | -5 | 0 | 17 | 1 | · | ·
Cc1ccc(Cl)cc1NC(=O)c1ccccc1OCC(=O)N1CCOCC1 | -3 | -6 | 4 | 1 | 0 | 6 | ·
O=C(Nc1nc2c(s1)CCCC2)c1cccs1 | 20 | 25 | 3 | -126 | 12 | · | ·
COc1ccccc1CNC(=O)c1ccc2ccccc2n1 | -18 | 22 | 2 | 31 | -2 | -2 | ·
O=[N+]([O-])c1cc(NCCO)c(N2CCCCCC2)c2nonc12 | 5 | -3 | 0 | -11 | 0 | 0 | ·
Cc1ccccc1-c1nc(CN2CCC(C(=O)NCCC3=CCCCC3)CC2)c(C)o1 | 6 | -12 | 1 | 58* | 10 | -5 | 34 | FLuc counter=76*

Source: PubChem
